Results from the supplement of paper PMC8728848.
The entries come from a sample that favours the strongest signals as a whole.

Key:
Assay in all cases: glycan array binding signal (z-score within array); higher = stronger binding
Conditions in all cases: glycan notation: IUPAC condensed, linker removed
Gal3S(b1-4)GlcNAc6S = biological target: Gal3S(b1-4)GlcNAc6S
Outline: (§1)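 Glycan array binding is given as a within-array Z-score, which can be read as non-binding when negative. The arrays, 3228 of them, came from the Consortium for Functional Glycomics database and were retained only where the protein sequence was available. Z-scores were averaged across arrays of the same protein sequence at different concentrations or buffers and across linkers.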

[1] = biological target: Gal3S(b1-4)[Fuc(a1-3)]GlcNAc
Outline: as §1

[2] = biological target: Gal3S(b1-4)[Fuc(a1-3)]GlcNAc6S
Outline: as §1

Gal6S(b1-4)GlcNAc6S = biological target: Gal6S(b1-4)GlcNAc6S
Outline: as §1

GalNAc(b1-4)Gal(b1-4)Glc = biological target: GalNAc(b1-4)Gal(b1-4)Glc
Outline: as §1

GalNAc3S(b1-4)GlcNAc = biological target: GalNAc3S(b1-4)GlcNAc
Outline: as §1

GalNAc4S6S(b1-4)GlcNAc = biological target: GalNAc4S6S(b1-4)GlcNAc
Outline: as §1

[3] = biological target: GlcNAc(a1-4)Gal(b1-4)GlcNAc(b1-3)Gal(b1-4)[Fuc(a1-3)]GlcNAc(b1-3)Gal(b1-4)[Fuc(a1-3)]GlcNAc
Outline: as §1

[4] = biological target: GlcNAc(a1-6)Gal(b1-4)GlcNAc
Outline: as §1

[5] = biological target: GlcNAc(b1-2)Man(a1-3)[GlcNAc(b1-4)][GlcNAc(b1-2)Man(a1-6)]Man(b1-4)GlcNAc(b1-4)[Fuc(a1-6)]GlcNAc
Outline: as §1

[6] = biological target: GlcNAc(b1-3)Gal(b1-4)GlcNAc(b1-3)Gal(b1-4)GlcNAc(b1-3)Gal(b1-4)GlcNAc(b1-3)Gal(b1-4)GlcNAc(b1-2)Man(a1-3)[GlcNAc(b1-3)Gal(b1-4)GlcNAc(b1-3)Gal(b1-4)GlcNAc(b1-3)Gal(b1-4)GlcNAc(b1-3)Gal(b1-4)GlcNAc(b1-2)Man(a1-6)]Man(b1-4)GlcNAc(b1-4)[Fuc(a1-6)]GlcNAc
Outline: as §1

[7] = biological target: GlcNAc(b1-3)Gal(b1-4)GlcNAc(b1-6)[Gal(b1-3)]GalNAc
Outline: as §1

[8] = biological target: GlcNAc(b1-3)Gal(b1-4)GlcNAc(b1-6)[GlcNAc(b1-3)]Gal(b1-4)GlcNAc
Outline: as §1

[9] = biological target: GlcNAc(b1-4)[GlcNAc(b1-6)]GalNAc
Outline: as §1

[10] = biological target: Man(a1-2)Man(a1-2)Man(a1-3)Man
Outline: as §1

Man(b1-4)GlcNAc = biological target: Man(b1-4)GlcNAc
Outline: as §1

[11] = biological target: Neu5Ac(a2-3)Gal(b1-3)GalNAc(b1-3)Gal(a1-4)Gal(b1-4)Glc
Outline: as §1

[12] = biological target: Neu5Ac(a2-3)Gal(b1-3)[Fuc(a1-4)]GlcNAc(b1-3)Gal(b1-3)[Fuc(a1-4)]GlcNAc
Outline: as §1

[13] = biological target: Neu5Ac(a2-3)Gal(b1-4)GlcNAc(b1-2)[Neu5Ac(a2-3)Gal(b1-4)GlcNAc(b1-4)]Man(a1-3)[GlcNAc(b1-4)][Neu5Ac(a2-3)Gal(b1-4)GlcNAc(b1-4)Man(a1-6)]Man(b1-4)GlcNAc(b1-4)GlcNAc
Outline: as §1

[14] = biological target: Neu5Ac(a2-3)[GalNAc(b1-4)]Gal(b1-4)GlcNAc
Outline: as §1

[15] = biological target: Neu5Ac(a2-6)Gal(b1-4)GlcNAc(b1-3)GalNAc
Outline: as §1

[16] = biological target: Neu5Ac(a2-6)GlcNAc(b1-4)GlcNAc
Outline: as §1

[17] = biological target: Neu5Ac(a2-8)Neu5Ac(a2-3)Gal(b1-3)GalNAc(b1-4)[Neu5Ac(a2-3)]Gal(b1-4)Glc
Outline: as §1

[18] = biological target: Neu5Gc(a2-6)Gal(b1-4)GlcNAc
Outline: as §1

B1: Flo1 (Saccharomyces cerevisiae), P32768 (protein)
chain: SGATEACLPAGQRKSGMNINFYQYSLKDSSTYSNAAYMAYGYASKTKLGSVGGQTDISIDYNIPCVSSSGTFPCPQEDSYGNWGCKGMGACSNSQGIAYWSTDLFGFYTTPTNVTLEMTGYFLPPQTGSYTFKFATVDDSAILSVGGATAFNCCAQQQPPITSTNFTIDGIKPWGGSLPPNIEGTVYMYAGYYYPMKVVYSNAVSWGTLPISVTLPDGTTVSDDFEGYVYSFDDDLSQSNCTVPDPSNY
Gal3S(b1-4)GlcNAc6S
  glycan array binding signal (z-score): -0.289
[1]
  glycan array binding signal (z-score): -0.778
[2]
  glycan array binding signal (z-score): -0.547
Gal6S(b1-4)GlcNAc6S
  glycan array binding signal (z-score): -0.216
GalNAc(b1-4)Gal(b1-4)Glc
  glycan array binding signal (z-score): 3.53
GalNAc3S(b1-4)GlcNAc
  glycan array binding signal (z-score): -0.358
GalNAc4S6S(b1-4)GlcNAc
  glycan array binding signal (z-score): 3.28
[3]
  glycan array binding signal (z-score): 2.23
[4]
  glycan array binding signal (z-score): -0.009
[5]
  glycan array binding signal (z-score): 0.011
[6]
  glycan array binding signal (z-score): -0.202
[7]
  glycan array binding signal (z-score): -0.618
[8]
  glycan array binding signal (z-score): -2.82
[9]
  glycan array binding signal (z-score): -0.024
[10]
  glycan array binding signal (z-score): 0.403
Man(b1-4)GlcNAc
  glycan array binding signal (z-score): -0.306
[11]
  glycan array binding signal (z-score): -0.211
[12]
  glycan array binding signal (z-score): 0.24
[13]
  glycan array binding signal (z-score): 0.143
[14]
  glycan array binding signal (z-score): 0.215
[15]
  glycan array binding signal (z-score): 0.748
[16]
  glycan array binding signal (z-score): -0.394
[17]
  glycan array binding signal (z-score): 1.62
[18]
  glycan array binding signal (z-score): -0.199
